# Experimental data taken from PubChem BioAssay AID504727 (Broad Institute, 2011).
# Activity calls are given as the source filed them.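 How the source made its calls: active means fitted half-maximal concentration AC50 at or below ten times the highest valid tested dose, with signal falling as DNA is displaced (actives reach about 34 µM in these data); inconclusive means flat fit at moderate signal loss, or poor fit quality; inactive means the rest, including signal rising instead of falling.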
# Assay: acridine orange-DNA binding displacement – biochemical, fluorescence polarization, cherry-picked samples, set 2, artefact control for KSHV LANA DNA-binding inhibitor project, dose response (AID 504727)
# Details: series mostly up to 35 µM
row,SMILES,AC50
1,COc1ccc(Cn2nnc3c(=O)[nH]c(C4CCCN(C(=O)c5ccccc5)C4)nc32)cc1 (stereo not drawn),inactive
2,O=C(NC1CCCCC1)c1cc([N+](=O)[O-])ccc1N1CCOCC1,inactive
3,Oc1ccccc1C=Nc1ccccc1-c1nc2ccccc2[nH]1,inactive
4,O=C(CCN1C(=O)/C(=C\c2ccco2)SC1=S)Nc1ccc(C(=O)O)c(O)c1,inactive
5,CCOC(=O)C1Nc2ccc(C(=O)O)cc2C2C=CCC12 (stereo not drawn),inactive
6,CC(=O)O[C@@H]1[C@@H](OC(C)=O)[C@H](n2ccc3cc([N+](=O)[O-])ccc32)OC[C@@H]1OC(C)=O,inactive
7,CC(C)c1ccc(CNc2ccc([N+](=O)[O-])cn2)cc1,inactive
8,CCOc1ccc(/C=C2\CCCc3c2nc2ccccc2c3C(=O)O)cc1OC,1.73 µM (active)
9,CCCc1cc(C(=O)Nc2ccc(C(=O)c3ccc(C)cc3)cc2)n(C)n1,inactive
10,CC(=O)OCCn1c2nc(=O)[nH]c(=O)c-2nc2cc(C)c(C)cc21,0.342 µM (active)
11,O=C1CC(=O)N(Cc2ccco2)C(=O)N1,inactive
12,CCNc1nc(NC(C)C)nc(NS(=O)(=O)c2ccc(N)cc2)n1,inactive
13,Cc1cccnc1NC1(C(F)(F)F)N=C2SCCN2C1=O (stereo not drawn),inactive
14,NC(=O)c1ccc(NC(=O)C2COc3ccccc3O2)cc1 (stereo not drawn),inactive
15,Cn1nc(-c2ccccc2)c2nc3ccccc3nc21,35.8 µM (active)
16,O=C(CCN1C(=O)/C(=C/c2ccco2)SC1=S)Nc1ccc(C(=O)O)c(O)c1,inactive
17,O=C1CCCC(O)=C1N=Nc1ccc(C(=O)O)cc1,inactive
18,O=C(CN1C(=O)NC2(CCCC2)C1=O)Nc1ccccc1-c1ccccc1,inactive
19,O=C(Nc1ccccc1F)C(=Cc1sc(N2CCOCC2)nc1-c1ccccc1)C(=O)Nc1ccccc1F,25.1 µM (active)

row,SMILES,AC50
1,O=S(=O)(O)c1cc(O)c2ccc(Nc3ccccc3)cc2c1,inactive
2,CC(Sc1ncccn1)C(=O)NNC(=O)c1cccc(Cl)c1 (stereo not drawn),inactive
3,COC(=O)Cn1c(=NC(=O)c2sc3ccccc3c2Cl)sc2cc(S(N)(=O)=O)ccc21,inactive
4,CCc1noc(C)c1C(=O)NCCc1c[nH]c2ccccc12,inactive
5,COc1ccc(OC2CCN(S(=O)(=O)c3ccc(OC)cc3)CC2)cc1,inactive
6,COc1ccc(C)cc1NC(=O)C(OC(=O)c1cnccn1)c1ccccc1 (stereo not drawn),inactive
7,CCCCCn1nc(-c2ccccc2)c2nc3ccccc3nc21,> 35 µM (inactive)
8,Nc1ccc(C(=O)Nc2ccc3c(O)cc(S(=O)(=O)O)cc3c2)cc1,inactive
9,CC(=O)NC(C(=O)c1ccccc1)C(=O)c1ccccc1,inactive
10,O=C(C1CCCO1)N1CCN(c2ncccn2)CC1 (stereo not drawn),inactive
11,CN(C)/C=N/c1nc2nccc(-c3ccc(Cl)cc3)n2n1,inactive
12,O=C(/C=C/c1ccco1)Nc1ccccc1C(=O)Nc1cccc(C(=O)O)c1,inactive
13,C/C(=N\Nc1nc2c(s1)CCCC2)c1ccc(Cl)cc1,inactive
14,Nc1nc(SCC(=O)N2CCCCC2)[nH]c(=O)c1NC(=O)c1cccs1,inactive
15,O=C(CN(Cc1ccccc1F)C(=O)c1csnn1)NCc1ccc2c(c1)OCO2,inactive
16,O=C(N/N=C\c1ccc([N+](=O)[O-])o1)c1cncc(Br)c1,inactive
17,O=C1c2cccc3c(N4CCCCC4)ccc(c23)C(=O)N1c1cccc(O)c1,inactive
18,COc1cc(SC)ccc1C(=O)Nc1nc(C)cs1,inactive
19,CCN(CC)S(=O)(=O)N1CCN(S(=O)(=O)N2CCOCC2)CC1,inactive
